According to PubChem BioAssay (NCI):
About 83,000 compounds went through this panel and 20% of them were active in at least one assay; those are over-represented in the sample as a whole.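 The endpoint reported here, percent growth, reads 100 for growth as untreated, 0 for no net growth and -100 for all cells dead.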 A number with no mark means an inactive call. Active and inactive are the calls of the source. The calls were made as follows: active = growth percent below 10; inactive = the rest.

Columns and labels:
Assay in all cases: NCI-60 one-dose screen, 48 h (100 = growth as untreated, 0 = no growth, -100 = all killed)
Conditions in all cases: 10 µM unless noted
BT-549 breast = tested on: BT-549 breast
MDA-MB-435 melanoma = tested on: MDA-MB-435 melanoma
SW-620 colon = tested on: SW-620 colon
MCF7 breast = tested on: MCF7 breast
HCT-116 colon = tested on: HCT-116 colon
HCC-2998 colon = tested on: HCC-2998 colon
KM12 colon = tested on: KM12 colon

SMILES	growth (BT-549 breast)	growth (MDA-MB-435 melanoma)	growth (SW-620 colon)	growth (MCF7 breast)	growth (HCT-116 colon)	growth (HCC-2998 colon)	growth (KM12 colon)
COc1ccc(/C=N/OCC(O)CNCc2ccccc2)cc1OC1CCCC1 (configuration not stated)	90.9%	99.4%	103%	93.9%	95.2%	110%	104%
Cc1ccc(N(CSc2ccc(Cl)cc2)CSc2ccc(Cl)cc2)cc1	19.1%	40.8%	31.4%	65.6%	38.9%	88.1%	18.4%
O=C(c1ccccc1)C(Br)C(Br)c1cccc([N+](=O)[O-])c1 (configuration not stated)	74.8%	22.5%	-100% (active)	24.8%	-91% (active)	89.5%	33.7%
COc1cc(/C=N/NC(=O)c2cnn3c2NC(c2ccccc2)C3)cc(OC)c1OC (configuration not stated)	60.2%	-15.9% (active)	32.8%	34.9%	35%	91.2%	30.6%
Nc1nc(-c2ccnc(Cl)c2)nn1-c1nc2ccccc2s1	106%	107%	106%	97.2%	107%	104%	101%
CCCCCCCC/C=C\CCCCCCCCOc1cccc(CC(=O)NCC[N+]2(C)CCCC2)c1	115%	85.7%	77.9%	73.4%	76.2%	75.9%	69.2%
Cc1c(C(=O)Nc2nc(-c3ccccc3)cs2)nnn1-c1cccc2ccccc12	56.7% [50 µM]	47.2% [50 µM]	71.6% [50 µM]	38.7% [50 µM]	30% [50 µM]	87.7% [50 µM]	65% [50 µM]
C[C@@H](Oc1cc(-c2cnn(C3CC4(CNC4)C3)c2)cnc1N)c1c(Cl)ccc(F)c1Cl	80.3%	41%	23.8%	9.06% (active)	16.7%	57.1%	-18.5% (active)
CN([N-]C(=O)CC(=O)[N-]N(C)C(=S)c1ccccc1)C(=S)c1ccccc1.[Cu+2]	-73% (active)	-83.9% (active)	-67.4% (active)	-48.3% (active)	-12.4% (active)	-94.2% (active)	-74.8% (active)
CCSc1nnc2c3cc(Br)ccc3n(C)c2n1	95.6%	104%	103%	84.3%	95.6%	111%	103%
O=C(N/N=C/c1ccc(OC(F)F)c(OC2CCCC2)c1)c1cnn2c1NC(c1ccccc1)C2 (configuration not stated)	73.4%	18%	78.4%	69.2%	67.4%	111%	54.8%
COc1cc2cc(Oc3ccc(NC(=O)Nc4cccc(C(F)(F)F)c4)cc3)c(C)nc2cc1OCCN1CCCCC1	79.5%	-92.8% (active)	-82% (active)	-80.4% (active)	-23.1% (active)	-50% (active)	-92.2% (active)
COC(=O)[C@@]12CC[C@@H](C)[C@]3(C[C@@H](c4ccoc4)OC3=O)[C@H]1CC[C@@H]1O[C@@]12C	101%	99.8%	97.1%	96.7%	95.5%	101%	103%
CC1CCCCN1S(=O)(=O)c1ccc(CN=C=S)cc1 (configuration not stated)	76%	47.2%	-15.4% (active)	10.2%	9.92% (active)	103%	22.2%
COC(=O)c1c2c(c(C)[n+]([O-])c1C)C(=O)C(NCc1ccc(O)cc1)=CC2=O	34.5%	-96.5% (active)	-3.33% (active)	-63.4% (active)	-6.79% (active)	-20.1% (active)	2.07% (active)
O=C(Nc1ccccc1O)c1ccc(NS(=O)(=O)c2cccc3cccnc23)cc1	55.6%	32.6%	30%	42.3%	23.7%	57.3%	74.8%

SMILES	growth (BT-549 breast)	growth (MDA-MB-435 melanoma)	growth (SW-620 colon)	growth (MCF7 breast)	growth (HCT-116 colon)	growth (HCC-2998 colon)	growth (KM12 colon)
O=c1c2c(=NCCN3CCCC3)cc3c(=O)n(CCCN4CCOCC4)c(=O)c4ccc(c(O)n1CCCN1CCOCC1)c2c4-3	-34.9% (active)	-87.9% (active)	-15.5% (active)	-17.7% (active)	0.411% (active)	-45.8% (active)	-20.9% (active)
COc1cc(/C=N/NC(=O)c2cnn3c2NC(c2ccccc2)C3)ccc1OC1CCCC1 (configuration not stated)	16.8%	0.812% (active)	18.3%	16.8%	18.9%	63.8%	18.1%
CCCCCCCC/C=C\CCCCCCCCOc1cccc(CC(=O)NCC[N+](C)(C)C)c1	74.4%	91.5%	96.5%	90.8%	75.2%	66.1%	57.8%
Cc1ccc(NS(=O)(=O)c2ccc(-c3cnc(C4CC4)o3)cc2)cc1	40.4%	-3.14% (active)	12.4%	15.6%	11.8%	69.2%	20.5%
CSC1=CC(=O)c2ccccc2C1=O	92.3%	89.4%	-55.2% (active)	93.2%	-57% (active)	107%	71.9%
COc1ccc(S(=O)(=O)ON=C2C=C(C)C(=O)C(C)=C2)cc1	97.7%	18.1%	60.7%	64%	44.9%	112%	97.6%
Nc1nc2c(s1)CCc1c-2c(Br)n(Cc2ccccc2)c1Br	93.7%	95.6%	35.3%	78.4%	23.5%	102%	108%
Cn1c2ccccc2c2nn(Cc3ccccc3)c(=O)nc21	110%	112%	99.3%	95.1%	109%	114%	104%
COc1cc(NC(=O)COc2ccccc2)c(C(N)=O)cc1OC	59.5%	-77.5% (active)	26.8%	17.1%	29.5%	47.1%	29.3%
OB(O)c1ccccc1	96.2%	109%	108%	111%	108%	109%	107%
Cc1ccc(S(=O)(=O)N(c2ccc(Cl)cc2)c2ccc(Br)cc2C(=O)O)cc1	134%	107%	104%	104%	113%	115%	108%
Fc1c[c-]c(-c2ccccn2)c(F)c1.Fc1c[c-]c(-c2ccccn2)c(F)c1.[Cl][Pt+].[Cl][Pt+].c1ccc([PH+](C[PH+](c2ccccc2)c2ccccc2)c2ccccc2)cc1	15.8%	5.73% (active)	15.5%	8.56% (active)	8.2% (active)	22.4%	12.3%
CCN(CC)c1ccc2c(c1)OS(=O)(=O)N=C2	95.7%	101%	103%	94.7%	99.5%	114%	113%
CCCCCCCC/C=C\CCCCCCCCOc1cccc(CC(=O)NCC[N+]2(C)CCCCC2)c1	95.3%	82.1%	59.7%	75.7%	71.5%	67.9%	43.6%
N#Cc1c(-c2cccc(F)c2)cc(-c2ccc(Br)s2)[nH]c1=O	65.7%	-25.8% (active)	28.6%	63.4%	30.8%	110%	60.1%
